Experiment [1] can be described thus: Caspase-3/7 induction in HepG2 cells by small molecules, qHTS assay (AID 1346978). Note: nearly all actives have a fitted effect of over 15% in size. The essentials: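 Wild-type HepG2 cells, 2,000/well, settled 5 hr at 37 C and 5% CO2, then compound-treated for 17 hr; caspase-3/7 activity read by luminescent Caspase-Glo 3/7 after 30 min at room temperature.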
Experiment [2] can be described thus: Caspase-3/7 induction in CHO-K1 cells by small molecules, qHTS cell viability counter screen (AID 1346979). Note: nearly all actives have a fitted effect of over 35% in size. Note: potency is the fitted concentration of half-maximal effect. Summed up:
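To flag cytotoxic compounds, treated CHO-K1 wild-type cells were given CellTiter-Fluor at 16hr and read fluorescently after 1hr at 37C; the caspase-3/7 luminescence was measured in these same wells.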
A general note: In qHTS, concentration-response curves come from the screen itself.

A short description of experiment [3]: Caspase-3/7 induction in CHO-K1 cells by small molecules, qHTS assay (AID 1346980). Note: nearly all actives have a fitted effect of over 15% in size. The essentials: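 Wild-type CHO-K1 cells exposed to compounds for 17hr at 37 C, 5% CO2. Caspase-3/7 activity then measured by Caspase-Glo 3/7 luminescence after 30min at room temperature.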
Experiment [4] in a line: Caspase-3/7 induction in HepG2 cells by small molecules, qHTS cell viability counter screen (AID 1346981). Note: series mostly up to about 92 µM; nearly all actives have a fitted effect of over 30% in size. Summed up: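 Fluorescence read-out of live-cell protease activity (CellTiter-Fluor) after 1 hr with reagent. This was measured in the same wells as the caspase-3/7 luminescence, on HepG2 cells exposed to DMSO-dissolved compounds for 16 hr at 37 C.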
The target in experiment [5] is Nuclear receptor subfamily 1 group I member 2 (Homo sapiens) (UniProt O75469). As to the kind of experiment: Human pregnane X receptor (PXR) small molecule agonists, qHTS assay (AID 1346982). Note: nearly all actives have a fitted effect of over 35% in size. Note: potency is the fitted concentration of half-maximal effect. The essentials: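 HepG2 PXR-Luc reporter line, 5% charcoal-stripped FBS; 5 hr pre-incubation, compound (DMSO) 24 hr at 37 C/5% CO2; ONE-Glo 30 min RT; luminescence read-out.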

Experiment [6] has as its target Acetylcholinesterase (Homo sapiens) (UniProt P22303). Description: Acetylcholinesterase (AChE) small molecule antagonists: colormetric cell-based qHTS assay (AID 1347395; calls by dose curve; note: nearly all actives have a fitted effect of over 30% in size). Summed up: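 Neuroblastoma line SH-SY5Y supplied the enzyme; cells were preincubated with compound for 30 min at 37 C and 5% CO2. Acetylthiocholine with DTNB was then added for 90 min at 37 C, and thiocholine was measured by colour.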

Experiment [7] has the same target. Description: Acetylcholinesterase (AChE) small molecule antagonists: enzyme-based qHTS assay (AID 1347397; calls by dose curve; note: nearly all actives have a fitted effect of over 55% in size). Conditions: Potency: AChE enzyme activity inhibition. Summed up: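 Colorimetric DTNB read-out of thiocholine released from acetylthiocholine by recombinant human AChE (50 mU/mL as dispensed). Compounds were preincubated 30 min at RT before substrate/DTNB addition, with a 10 min RT reaction.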

For experiment [8] the target is unchanged. As to the kind of experiment: Acetylcholinesterase (AChE) small molecule antagonists: fluorescence cell-based qHTS assay (AID 1347398; calls by dose curve; note: nearly all actives have a fitted effect of over 50% in size). Conditions: Potency: AChE activity. Summed up: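 SH-SY5Y, 2,000 cells/well, attached overnight; cmpd 30 min 37 C; acetylthiocholine/Thiolite Green cocktail 40 min RT; fluorescence Ex/Em 490/520 nm.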
Experiment [9] has the same target. Description: Acetylcholinesterase (AChE) small molecule antagonists: enzyme-based qHTS assay with human liver microsomes (AID 1347399; calls by dose curve; note: nearly all actives have a fitted effect of over 60% in size). Conditions: Potency: qHTS inhibition. The essentials:
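Recombinant human AChE (50 mU/mL in the enzyme mix) and human liver microsomes (0.25 mg/mL final) were preincubated with compound and NADPH (0.25 mg/mL final) for 30 min at 37 C. Acetylthiocholine/DTNB was then added; thiocholine was read colorimetrically after 10 min at room temperature.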

In experiment [10] the target is Cytochrome P450 2D6 (Homo sapiens) (UniProt P10635). Description: Cytochrome P450 Family 2 Subfamily D Member 6 (CYP2D6) small molecule antagonists: luciferase reporter qHTS assay (AID 1671196). Note: series mostly up to about 120 µM; nearly all actives have a fitted effect of over 50% in size. Summed up:
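Luminogenic proluciferin substrate, CYP2D6 enzyme; 10 min RT preincubation with compound, NADPH regeneration system added, 1 h RT. Stop/detection reagent, 20 min RT, luminescence read (RLU). Signal proportional to CYP activity.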
(A reporter such as luciferase makes a cellular process visible.)

In experiment [11] the target is Cytochrome P450 2C19 (Homo sapiens) (UniProt P33261). As to the kind of experiment: Cytochrome P450 Family 2 Subfamily C Member 19 (CYP2C19) small molecule antagonists: luciferase reporter qHTS assay (AID 1671197). Note: nearly all actives have a fitted effect of over 65% in size. Note: potency is the fitted concentration of half-maximal effect. The essentials:
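Quantitative high-throughput screen of the Tox21 library using CYP2C19 with proluciferin substrate. Reaction: NADPH regeneration, 37C, 1 h, after 10 min compound preincubation at room temperature. Readout: luminescence.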

Experiment [12] addresses Cytochrome P450 2C9 (Homo sapiens) (UniProt P11712). As to the kind of experiment: Cytochrome P450 Family 2 Subfamily C Member 9 (CYP2C9) small molecule antagonists: luciferase reporter qHTS assay (AID 1671198). Note: nearly all actives have a fitted effect of over 50% in size. Note: potency is the fitted concentration of half-maximal effect. The essentials:
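P450-Glo proluciferin substrate with CYP2C9 enzyme; 10 min RT preincubation, then NADPH regeneration 1 h at 37C; luciferin detection reagent 20 min RT, luminescence in relative luminescence units.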

In experiment [13] the target is Cytochrome P450 1A2 (Homo sapiens) (UniProt P05177). Description: Cytochrome P450 Family 1 Subfamily A Member 2 (CYP1A2) small molecule antagonists: luciferase reporter qHTS assay (AID 1671199). Note: nearly all actives have a fitted effect of over 50% in size. Note: potency is the fitted concentration of half-maximal effect. Summed up:
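Luminescence readout (relative luminescence units) after luciferin detection reagent, 20 min RT. Preceded by 1 h room-temperature CYP1A2 reaction with NADPH regeneration solution following 10 min compound preincubation with enzyme and proluciferin substrate. Furafylline positive control.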

Experiment [14] concerns the target Voltage-gated inwardly rectifying potassium channel KCNH2 (Homo sapiens) (UniProt Q12809). Description: Human Ether-a-go-go-Related Gene (hERG) channel small molecule antagonists: fluorescence cell-based qHTS assay (AID 1671200). Summed up:
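Measured: Tl+ flux via fluorescence (480/540 nm) in hERG-expressing U2OS cells after 1 h dye loading at room temperature.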
A general note: The hERG channel carries a current that helps repolarise heart muscle cells.

Experiment [15] concerns the target Cytochrome P450 3A4 (Homo sapiens) (UniProt P08684). Description: Cytochrome P450 Family 3 Subfamily A Member 4 (CYP3A4) small molecule antagonists: luciferase reporter qHTS assay (AID 1671201). Note: nearly all actives have a fitted effect of over 50% in size. Note: potency is the fitted concentration of half-maximal effect. Summed up: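 Setup: enzyme-substrate mix, compound pin transfer, 10 min RT. Reaction: NADPH regeneration solution, 1 h RT. Readout: detection reagent stops turnover, luminescence measured after 20 min, expressed in relative luminescence units.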

SMILES strings stand for the structures. Unmarked numbers belong to inactive results. Records with an inconclusive call do not appear. The source made the active and inactive calls. Unless noted, calls come from the whole dose curve; as a rule, active = well fitted curve in the direction sought with a large enough effect in the repeat runs; inconclusive = weak or mixed curves; inactive = no such curve, though single readings can be large; an effect the other way counts as inactive or inconclusive.

Chain of Voltage-gated inwardly rectifying potassium channel KCNH2 (Homo sapiens) (Q12809 whole entry, looked up): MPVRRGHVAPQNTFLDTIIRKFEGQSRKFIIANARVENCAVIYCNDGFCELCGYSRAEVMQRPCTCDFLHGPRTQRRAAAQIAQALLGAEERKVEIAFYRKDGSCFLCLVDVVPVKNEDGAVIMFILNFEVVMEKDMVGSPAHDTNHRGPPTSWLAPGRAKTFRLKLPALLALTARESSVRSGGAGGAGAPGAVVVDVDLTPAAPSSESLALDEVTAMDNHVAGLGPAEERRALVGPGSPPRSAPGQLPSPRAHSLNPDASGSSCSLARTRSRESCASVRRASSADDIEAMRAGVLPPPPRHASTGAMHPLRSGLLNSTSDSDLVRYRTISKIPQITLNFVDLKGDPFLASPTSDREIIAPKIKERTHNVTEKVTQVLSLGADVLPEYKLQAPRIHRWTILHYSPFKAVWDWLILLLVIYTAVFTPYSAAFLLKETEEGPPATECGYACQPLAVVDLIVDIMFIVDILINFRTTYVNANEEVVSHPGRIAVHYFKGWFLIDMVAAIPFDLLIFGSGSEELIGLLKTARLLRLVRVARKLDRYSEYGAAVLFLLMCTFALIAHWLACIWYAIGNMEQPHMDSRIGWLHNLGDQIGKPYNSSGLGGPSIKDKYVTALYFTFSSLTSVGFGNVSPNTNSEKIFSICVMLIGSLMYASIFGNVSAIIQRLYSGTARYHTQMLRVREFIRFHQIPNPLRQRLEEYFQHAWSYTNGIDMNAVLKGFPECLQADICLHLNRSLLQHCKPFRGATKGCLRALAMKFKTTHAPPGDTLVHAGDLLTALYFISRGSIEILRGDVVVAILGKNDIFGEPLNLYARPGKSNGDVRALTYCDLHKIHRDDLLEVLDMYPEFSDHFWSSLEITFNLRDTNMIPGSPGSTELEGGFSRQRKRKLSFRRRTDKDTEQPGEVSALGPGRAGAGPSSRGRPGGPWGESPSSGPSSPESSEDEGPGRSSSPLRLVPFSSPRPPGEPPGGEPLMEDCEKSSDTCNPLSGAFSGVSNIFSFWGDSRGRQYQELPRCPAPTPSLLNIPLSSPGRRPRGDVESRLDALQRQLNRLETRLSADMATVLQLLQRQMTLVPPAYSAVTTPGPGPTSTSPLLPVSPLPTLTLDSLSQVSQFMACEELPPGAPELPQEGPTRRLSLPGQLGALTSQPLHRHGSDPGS
Chain of Nuclear receptor subfamily 1 group I member 2 (Homo sapiens) (O75469 whole entry, looked up): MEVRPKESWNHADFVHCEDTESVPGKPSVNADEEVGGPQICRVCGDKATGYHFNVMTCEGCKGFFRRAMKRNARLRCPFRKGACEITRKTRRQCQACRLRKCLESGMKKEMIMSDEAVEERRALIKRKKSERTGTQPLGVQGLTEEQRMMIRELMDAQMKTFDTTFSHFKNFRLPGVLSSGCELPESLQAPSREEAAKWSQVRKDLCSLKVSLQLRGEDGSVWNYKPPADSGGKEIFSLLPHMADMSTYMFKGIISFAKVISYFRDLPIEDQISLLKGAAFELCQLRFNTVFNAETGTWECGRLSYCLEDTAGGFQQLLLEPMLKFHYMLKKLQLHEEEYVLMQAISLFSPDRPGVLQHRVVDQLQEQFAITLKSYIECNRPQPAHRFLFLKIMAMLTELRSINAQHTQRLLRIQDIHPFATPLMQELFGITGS
Chain of Cytochrome P450 3A4 (Homo sapiens) (P08684 whole entry, looked up): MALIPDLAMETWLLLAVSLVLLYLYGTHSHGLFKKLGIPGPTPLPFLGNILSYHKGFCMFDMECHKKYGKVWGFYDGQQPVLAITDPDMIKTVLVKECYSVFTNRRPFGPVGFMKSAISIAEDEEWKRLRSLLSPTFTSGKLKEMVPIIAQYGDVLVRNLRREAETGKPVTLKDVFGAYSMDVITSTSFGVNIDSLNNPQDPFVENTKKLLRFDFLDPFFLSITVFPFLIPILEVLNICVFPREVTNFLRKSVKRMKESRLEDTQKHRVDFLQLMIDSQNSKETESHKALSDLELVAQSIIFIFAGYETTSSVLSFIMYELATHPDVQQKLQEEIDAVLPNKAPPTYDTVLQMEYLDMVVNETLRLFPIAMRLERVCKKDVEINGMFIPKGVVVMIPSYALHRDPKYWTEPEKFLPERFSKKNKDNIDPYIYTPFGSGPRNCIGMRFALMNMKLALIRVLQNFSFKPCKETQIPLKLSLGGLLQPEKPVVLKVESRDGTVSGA
Chain of Cytochrome P450 1A2 (Homo sapiens) (P05177 whole entry, looked up): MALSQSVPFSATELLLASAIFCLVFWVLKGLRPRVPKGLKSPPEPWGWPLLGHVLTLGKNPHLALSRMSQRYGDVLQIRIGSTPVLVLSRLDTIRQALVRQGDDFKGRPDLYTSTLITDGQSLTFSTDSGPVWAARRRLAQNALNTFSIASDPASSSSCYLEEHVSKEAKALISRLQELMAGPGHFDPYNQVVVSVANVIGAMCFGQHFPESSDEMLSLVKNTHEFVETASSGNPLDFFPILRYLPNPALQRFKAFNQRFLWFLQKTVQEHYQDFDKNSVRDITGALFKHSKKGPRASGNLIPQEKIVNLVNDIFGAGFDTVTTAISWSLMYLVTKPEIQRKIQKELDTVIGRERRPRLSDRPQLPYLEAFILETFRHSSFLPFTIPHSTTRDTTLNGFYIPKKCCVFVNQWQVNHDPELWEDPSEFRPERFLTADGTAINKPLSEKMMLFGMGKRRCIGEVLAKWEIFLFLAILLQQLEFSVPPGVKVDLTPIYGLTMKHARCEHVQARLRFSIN
Chain of Cytochrome P450 2D6 (Homo sapiens) (P10635 whole entry, looked up): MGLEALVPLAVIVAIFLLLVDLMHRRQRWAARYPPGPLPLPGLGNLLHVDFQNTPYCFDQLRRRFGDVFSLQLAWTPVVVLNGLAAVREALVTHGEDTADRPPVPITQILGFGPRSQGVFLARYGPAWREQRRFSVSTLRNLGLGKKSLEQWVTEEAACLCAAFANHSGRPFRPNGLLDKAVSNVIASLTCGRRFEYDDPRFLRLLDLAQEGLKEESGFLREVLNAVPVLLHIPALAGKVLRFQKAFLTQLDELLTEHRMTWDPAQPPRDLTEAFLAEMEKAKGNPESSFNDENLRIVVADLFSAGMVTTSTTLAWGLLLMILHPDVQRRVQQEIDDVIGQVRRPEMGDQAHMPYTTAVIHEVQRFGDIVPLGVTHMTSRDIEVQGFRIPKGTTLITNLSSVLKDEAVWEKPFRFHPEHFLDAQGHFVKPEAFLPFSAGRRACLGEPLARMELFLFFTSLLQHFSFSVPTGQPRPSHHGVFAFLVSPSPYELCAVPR
Chain of Cytochrome P450 2C19 (Homo sapiens) (P33261 whole entry, looked up): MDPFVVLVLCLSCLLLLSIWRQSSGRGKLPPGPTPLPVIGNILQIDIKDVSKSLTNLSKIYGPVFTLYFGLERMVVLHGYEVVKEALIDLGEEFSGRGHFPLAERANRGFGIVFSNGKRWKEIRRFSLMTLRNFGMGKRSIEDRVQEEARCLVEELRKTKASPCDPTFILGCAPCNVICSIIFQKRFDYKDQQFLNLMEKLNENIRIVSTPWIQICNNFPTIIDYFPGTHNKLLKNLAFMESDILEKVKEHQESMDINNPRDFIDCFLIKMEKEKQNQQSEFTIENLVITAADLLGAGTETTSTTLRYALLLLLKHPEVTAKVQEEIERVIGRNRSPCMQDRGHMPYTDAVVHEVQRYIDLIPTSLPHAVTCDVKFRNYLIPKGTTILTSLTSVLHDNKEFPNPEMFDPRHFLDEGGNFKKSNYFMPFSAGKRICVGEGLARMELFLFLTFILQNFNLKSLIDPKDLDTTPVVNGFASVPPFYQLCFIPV
Chain of Acetylcholinesterase (Homo sapiens) (P22303 whole entry, looked up): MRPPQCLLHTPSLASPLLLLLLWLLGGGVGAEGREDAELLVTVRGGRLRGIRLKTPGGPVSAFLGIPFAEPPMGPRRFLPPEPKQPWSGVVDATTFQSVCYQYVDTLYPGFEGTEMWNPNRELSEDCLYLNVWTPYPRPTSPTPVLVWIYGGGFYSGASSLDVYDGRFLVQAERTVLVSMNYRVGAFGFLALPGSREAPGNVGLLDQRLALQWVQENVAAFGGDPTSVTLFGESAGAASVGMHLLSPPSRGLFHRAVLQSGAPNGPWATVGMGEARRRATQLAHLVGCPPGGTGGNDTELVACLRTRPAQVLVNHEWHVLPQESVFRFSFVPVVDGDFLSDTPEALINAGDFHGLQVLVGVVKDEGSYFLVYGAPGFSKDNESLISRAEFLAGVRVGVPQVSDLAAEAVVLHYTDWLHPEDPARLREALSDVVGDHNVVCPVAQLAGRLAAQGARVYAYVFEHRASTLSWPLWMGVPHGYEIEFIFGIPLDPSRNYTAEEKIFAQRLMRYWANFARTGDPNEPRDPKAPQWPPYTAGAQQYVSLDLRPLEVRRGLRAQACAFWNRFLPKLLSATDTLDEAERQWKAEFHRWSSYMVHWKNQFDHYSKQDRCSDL
Chain of Cytochrome P450 2C9 (Homo sapiens) (P11712 whole entry, looked up): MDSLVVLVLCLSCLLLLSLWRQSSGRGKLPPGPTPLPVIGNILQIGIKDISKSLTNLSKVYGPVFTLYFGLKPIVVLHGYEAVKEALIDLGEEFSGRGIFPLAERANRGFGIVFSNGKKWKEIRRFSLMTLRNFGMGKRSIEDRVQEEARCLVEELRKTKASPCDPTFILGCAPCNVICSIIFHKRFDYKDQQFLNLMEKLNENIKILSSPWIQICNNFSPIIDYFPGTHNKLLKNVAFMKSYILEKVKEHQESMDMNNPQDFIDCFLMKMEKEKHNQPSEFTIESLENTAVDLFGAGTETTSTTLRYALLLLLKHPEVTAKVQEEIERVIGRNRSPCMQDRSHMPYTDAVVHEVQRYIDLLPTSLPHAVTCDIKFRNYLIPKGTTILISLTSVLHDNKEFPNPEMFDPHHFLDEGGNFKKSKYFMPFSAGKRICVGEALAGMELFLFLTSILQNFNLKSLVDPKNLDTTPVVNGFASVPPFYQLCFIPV

`COC(N)=O`: the Potency entry in experiment [1], in [2], in [3], in experiment [4], in experiment [5] and in [6] was “inactive” throughout. Moreover, the Potency result in [7], in [8], in experiment [9], in experiment [10], in experiment [11] and in [12] was “inactive” throughout. Moreover, the Potency entry in [14] and in experiment [15] was “inactive” in each case. For the same compound, the Potency in experiment [13] was 35.6 µM (active).
Take `Clc1cccc2ccccc12`: the Potency result in experiment [1], in experiment [2], in [3], in [4], in experiment [5] and in experiment [6] was “inactive” in each case. The Potency entry in [7], in [8], in experiment [9], in experiment [10], in experiment [11] and in experiment [12] was “inactive” in each case. The Potency result in experiment [14] and in experiment [15] was “inactive” each time.
Consider `O=C(O)C(F)(F)C(F)(F)C(F)(F)C(F)(F)C(F)(F)C(F)(F)C(F)(F)C(F)(F)C(F)(F)F`, for which the Potency entry in experiment [1], in [2], in experiment [3], in experiment [4], in experiment [5] and in experiment [6] was “inactive” in each case. The Potency result in [7], in experiment [8], in [9], in experiment [10], in experiment [11] and in [13] was “inactive” in each case. The Potency result in [14] and in experiment [15] was “inactive” throughout. Further, in [12], the Potency is 2.83 µM (active).
Consider `CCCN(CCCl)c1c([N+](=O)[O-])cc(C(F)(F)F)cc1[N+](=O)[O-]`, for which the Potency result in [1], in [2], in experiment [3], in [4], in experiment [6] and in [7] was “inactive” in each case. Further, the Potency entry in experiment [8], in experiment [9] and in experiment [14] was “inactive” throughout. The Potency in experiment [5] is 21.7 µM (active); in [11], 17.8 µM (active); in experiment [12], 20 µM (active); in experiment [13] it was 12.6 µM (active); in experiment [15], 22.4 µM (active).
`COc1cc(Cl)c(OC)cc1Cl`: the Potency result in [1], in experiment [2], in experiment [3], in [4], in experiment [5] and in experiment [6] was “inactive” throughout. Also, the Potency result in experiment [7], in [8], in [9], in experiment [10] and in experiment [14] was “inactive” throughout. Further, the Potency is 79.6 µM (active) in [11], 71 µM (active) in [12], 12.6 µM (active) in experiment [13] and 15.9 µM (active) in experiment [15].
On to `Nc1nc(N)nc(N)n1`, for which the Potency result in experiment [1], in [2], in experiment [3], in [4], in experiment [5] and in experiment [6] was “inactive” each time. In addition, the Potency result in experiment [7], in experiment [8], in [9], in experiment [10], in experiment [12] and in experiment [14] was “inactive” each time. Moreover, the Potency entry in [15] was “inactive”. Further, in experiment [13], the Potency was 31.8 µM (active).
For the compound `C=CCCl`, the Potency entry in experiment [1], in experiment [2], in experiment [3], in experiment [4], in [5] and in experiment [6] was “inactive” in each case. The Potency result in [7], in [8], in experiment [9], in experiment [10], in [11] and in experiment [12] was “inactive” each time. Moreover, the Potency result in [14] and in [15] was “inactive” each time.
As for `O=C(NC(=O)c1c(F)cccc1F)Nc1cc(Cl)c(Oc2ncc(C(F)(F)F)cc2Cl)c(Cl)c1`, the Potency entry in [1], in experiment [3], in experiment [4], in experiment [6], in experiment [7] and in experiment [8] was “inactive” each time. The Potency entry in experiment [9], in [10], in experiment [13], in experiment [14] and in experiment [15] was “inactive” in each case. Moreover, the Potency in [2] is 52.2 µM (active); in experiment [5] it was 8.27 µM (active).

The record behind these values is PubChem BioAssay (Tox21).
